Potency data for 62 compounds are collected here from PubChem BioAssay AID485364 (National Center for Advancing Translational Sciences (NCATS), 2010).

The whole screen tested about 360,000 compounds, of which about 11,000 (3.1%) were called active. Where a call stands in place of a potency, no number is given. Not shown: some 4% with an inconclusive outcome. Calls come from the whole dose curve; as a rule, active = well fitted inhibition curve with a large enough effect; inconclusive = small, poorly fitted or top-dose-only effect; inactive = no such curve, though single readings can be large or run the other way. Only a selection was taken, and actives are over-represented in it overall.
Potency is the fitted concentration of half-maximal effect.

The experiment has as its target Schistosoma mansoni thioredoxin glutathione reductase (TGR) (UniProt Q962Y6). The experiment in a line: qHTS Assay for the Inhibitors of Schistosoma Mansoni Peroxiredoxins. Note: nearly all actives have a fitted effect of over 60% in size. The note with it: purified TGR, DTNB reduction, TNB absorbance 405 nm; series mostly up to 114 µM. In outline:
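Kinetic colorimetric format: TGR-catalysed, NADPH-driven DTNB reduction monitored via TNB absorbance. Enzyme dispensed at 20 nM; compound exposure 15 min at room temperature before reaction start.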
(Quantitative high-throughput screening tests each substance at several concentrations.)
As for `O=C(NCCc1csc(-c2ccc(C(F)(F)F)cc2)n1)C(=O)Nc1ccc(F)c(Cl)c1`, the Potency entry was “inactive”.
Next, `CCN(C(=O)CSc1nnc(C)n2c1cc1occc12)c1ccccc1`: “inactive”; `Cc1cc(/C=C2\SC(=Nc3ccc(N4CCOCC4)cc3)N(C)C2=O)c(C)n1-c1cccnc1`: “inactive”; `O=C(Cc1ccc(S(=O)(=O)N2CCCC2)s1)NC1CCCCCC1`: “inactive”.
Take `O=C(CCC(=O)N1CC2CCCN2c2ccccc21)NCc1ccccc1Cl` (configuration not stated): the Potency result is “inactive”.
As to `CCOC(=O)c1ccc(N2C(=O)c3n[nH]c(C)c3C2c2ccc(O)c(OC)c2)cc1` (configuration not stated), the Potency was 11.2 µM (active).
With `CCOc1ccc(N(CC)S(=O)(=O)N2CCCC(C(=O)NCc3ccc(SC)cc3)C2)cc1` (configuration not stated) the entry was “inactive”; with `Cc1cccc(NC(=O)c2cc3c(C)nn(-c4ccccc4)c3s2)c1`, “inactive”; with `Cc1c(NC(=O)Nc2cccc([N+](=O)[O-])c2)c(=O)n(-c2ccccc2)n1C`, “inactive”.
With `Cc1ccc(-c2nc3ccccn3c2Nc2c(C)cccc2C)o1` the entry was “inactive”.
With `CCOc1cc(-c2nnc(SCC(=O)NC3CCCC3)nc2-c2ccc(OC)c(OCC)c2)ccc1OC` the entry was “inactive”; with `CCSc1nnc2c(n1)OC(c1ccc(OCC(=O)O)cc1)Nc1ccccc1-2` (configuration not stated), “inactive”; with `CCOc1ccccc1C(=O)NC1(C(F)(F)F)C(=O)Nc2c1c(=O)[nH]c(=O)n2-c1ccc(F)cc1` (configuration not stated), “inactive”.
On to `Cc1cc([N+](=O)[O-])ccc1NCc1cccc([N+](=O)[O-])c1`, for which the Potency result is “inactive”.
Next, `COc1ccc(C=C(C#N)C#N)c(CSc2ccccn2)c1`: 1 µM (active); `COC(=O)C1=C(C)N(C)C(C)=C(C(=O)OC)C1c1cccc(Br)c1`: “inactive”; `Cc1nnc(N2CCC(C(=O)Nc3ccc(F)cc3)CC2)c2nn(-c3ccc(Cl)cc3)c(C)c12`: “inactive”.
Next, `CCOC(=O)c1oc2ccc(S(=O)(=O)n3nc(-c4ccccc4OC)cc3N)cc2c1C`: “inactive”.
Next, `CCN1CCCC1CNC(=O)c1cc2c(=O)n(C)c3ccccc3c2n1C` (configuration not stated): 50.1 µM (active); `CCOCCCNC(=O)c1c(NC(=O)c2nc(SC)ncc2Cl)sc2c1CCCC2`: “inactive”; `CCN1C(=O)[C@@H]2[C@@H](c3ccc(-c4ccc(OC)cc4)c(OC)c3)N3CCC[C@@]3(C(=O)OC)[C@@H]2C1=O`: “inactive”.
With `COc1ccc(-n2c(SCC(=O)NCc3ccco3)nnc2-c2c[nH]c3ccccc23)cc1`, the Potency result is “inactive”.
Next, `CC(=O)Nc1ccc(S(=O)(=O)NCCc2ccccc2)cc1`: “inactive”.
With `COc1ccccc1-c1cc2nc(C)c(CCC(=O)NC3CCCCC3)c(C)n2n1`, the Potency entry was “inactive”.
With `C[C@@]12C(=O)N(c3cccc(Br)c3)C(=O)N1[C@H](c1ccc(Cl)cc1)[C@@H]1C(=O)N(C3CCCCC3)C(=O)[C@@H]12` the entry was “inactive”; with `CC(=O)Nc1cccc(NC(=O)CSc2cn(CC(=O)N3CCCC3)c3ccccc23)c1`, “inactive”.
For the compound `Cc1cc(C)c(NC(=O)CN2C(=O)c3cccnc3Oc3ccc(Cl)cc32)c(C)c1`, the Potency entry is “inactive”.
As to `CCOC(=O)c1c(C)oc2nc(C)nc(N(CC(C)C)CC(C)C)c12`, the Potency result is “inactive”.
With `Cn1c(=O)c2c(ncn2CC(=O)Nc2cccc(C(F)(F)F)c2)n(C)c1=O` the entry was “inactive”; with `CCN1C(=O)[C@@H]2[C@@H](c3ccc(-c4ccccc4)cc3)N3CCCC[C@@]3(C(=O)OC)[C@@H]2C1=O`, 35.5 µM (active).
Next, `Cc1cc(C)cc(NC(c2nnc(-c3cccc(F)c3)o2)c2ccc(F)cc2Cl)c1` (configuration not stated): “inactive”.
With `CO/N=C/c1ccc(N2CCN(C(=O)c3cccc(Cl)c3)CC2)c([N+](=O)[O-])c1` the entry was “inactive”; with `COc1ccc(Br)cc1C1CC(=O)Nc2c1c(C)nn2-c1nc(C)cc(C)n1` (configuration not stated), “inactive”.
Consider `Cc1ccc(C(=O)COC(=O)C(Cc2c[nH]c3ccccc23)NC(=O)c2ccc(Br)cc2)cc1` (configuration not stated), for which the Potency result was “inactive”.
Next, `C1=C(N2CCOCC2)/C(=C/c2nc3ccccc3[nH]2)CC1`: 5.62 µM (active).
With `CC1CCCN(S(=O)(=O)c2ccc(C(=O)Nc3nnc(-c4ccncc4)o3)cc2)C1` (configuration not stated) the entry was “inactive”.
Take `Cc1cccc(-n2c(O)c(/C=N/N3CCOCC3)c(=O)[nH]c2=S)c1`: the Potency entry is “inactive”.
With `Clc1ccc2c(c1)C1=C(C(c3ccncc3)O2)C(c2ccc(Br)cc2)n2ncnc2N1` (configuration not stated) the entry was “inactive”.
With `CCC1(C)CC(=O)c2c(ccc3oc(C(=O)Nc4ccc(C(C)=O)cc4)c(C)c23)O1` (configuration not stated) the entry was “inactive”.
On to `O=C(CC(n1cncn1)C(Cl)(Cl)Cl)c1ccc([N+](=O)[O-])cc1` (configuration not stated), for which the Potency is 0.282 µM (active).
Next, `O=C(CCNS(=O)(=O)c1ccccc1C(F)(F)F)NCc1ccc2c(c1)OCO2`: “inactive”; `CCC1(C)Cc2c(sc3[nH]c(=S)n(Cc4ccccc4)c(=O)c23)CO1` (configuration not stated): “inactive”.
Next, `Cn1nc(-c2ccccc2)c(-c2ccccc2)c(C(=O)Nc2ccc(S(N)(=O)=O)cc2)c1=O`: “inactive”; `Cc1ccc(CNC(=O)c2c(O)nc3c(C)cccn3c2=O)cc1`: “inactive”; `COc1cc(NC(=O)c2nc3ccccc3nc2C)cc(OC)c1OC`: “inactive”.
Next, `CCC(C)Nc1oc(-c2ccc(COc3ccc(Cl)cc3)o2)nc1C#N` (configuration not stated): “inactive”; `Cc1ccc(-c2csc(-c3c[nH]c4ccccc34)n2)cc1`: “inactive”; `Cc1c2cnn(CC(=O)NCc3ccccn3)c(=O)c2c(C)n1Cc1ccc(Cl)cc1`: 44.7 µM (active).
As for `CCOc1ccccc1NC(=O)Cn1nnc(C(=O)Nc2ccc(C)c(C)c2)c1N`, the Potency entry is “inactive”.
Next, `CCN1C(=O)[C@@H]2[C@@H](c3ccc(-c4cccc(Cl)c4)cc3)N3CCC[C@@]3(C(=O)OC)[C@@H]2C1=O`: 22.4 µM (active); `CCOC(=O)c1c(-c2ccccc2)oc2ccc(OC(=O)N(C)C)cc12`: “inactive”.
With `CCc1ccccc1NC(=O)CSc1nnc(-c2ccccc2)c(-c2ccccc2)n1` the entry was “inactive”; with `O=C(NCCCN1CCOCC1)c1ccc([N+](=O)[O-])cc1[N+](=O)[O-]`, “inactive”.
Next, `CCS(=O)(=O)c1cc([N+](=O)[O-])c(Sc2ccccc2N)s1`: 20 µM (active).
`O=C(CSc1nccn1Cc1ccc(Cl)cc1)NCc1ccccc1`: the Potency entry is “inactive”.
With `Cc1ccc(C)n1-c1nnc(N2CCC(C(=O)NCc3ccccc3Cl)CC2)s1` the entry was “inactive”; with `Cc1ccccc1CNC(=O)CCCn1nc(C)c2sc3ccccc3c2c1=O`, “inactive”.
Next, `CC(C)c1ccc(C2C(C#N)=C(N)Oc3c2oc(CO)cc3=O)cc1` (configuration not stated): “inactive”; `O=[N+]([O-])c1cc(S(=O)(=O)CCCN2CCOCC2)ccc1F`: 7.08 µM (active).
As to `O=S(=O)(Nc1ccc2nc(-c3cccc(Cl)c3)oc2c1)c1ccccc1`, the Potency result is “inactive”.
Next, `Cn1c(=O)c2c(-c3ccccc3Br)n(Cc3ccccc3)cc2n(C)c1=O`: “inactive”; `CC(=O)N1CCc2cc(S(=O)(=O)NC(Cc3ccccc3)C(=O)NCc3ccc(C)cc3)ccc21` (configuration not stated): “inactive”.
